Data taken from PubChem BioAssay (NCI).
This is part of a sample that, as a whole, favours compounds with a hit. Of some 79,000 tested, about 15% had one in any assay. Unmarked numbers belong to inactive results. Calls of active or inactive are those of the source. Rule as the data show it: active = growth inhibition above about 70%; inactive = the rest.

Test: NCI Yeast Anticancer Drug Screen. Data for the cln2 rad14 strain (AID 165);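 also: 0% = growth equal to vehicle treated cultures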
Details: S. cerevisiae cln2 rad14 strain, at 50.0 µM, hits give high values
Protocol: Growth inhibition of yeast strains with defined genetic alterations is measured as a screen for potential anti-cancer activity. Selected strains with alterations in DNA damage repair or cell cycle control were exposed to compounds and growth inhibition was measured relative to vehicle treated controls. The strain used in this assay is cln2 rad14

SMILES | growth inhibition
O=C(O)C(Nc1ccccc1)c1ccccc1 (stereo not given) | -21.9%
NNc1nc2ccccc2c(=O)n1NC(=O)C(=O)Nc1cccc(C(F)(F)F)c1 | -38.6%
OCCN1CCN(C2=Nc3cccnc3Nc3cscc32)CC1 | -9.75%
COC(=O)C(=O)C(C(=O)C(=O)Nc1cc(C)ccc1C)c1nc2ccccc2[nH]c1=O (stereo not given) | 21.1%
Nc1ccc(C2SCC(=O)N2NS(=O)(=O)c2cccc(C(=O)O)c2)cc1 (stereo not given) | 0.8%
CC(C)SC1SCC2C(=O)N(C)C3(CC3C)C(=O)OCC(NC(=O)c3nc4ccccc4cc3O)C(=O)NC(C)C(=O)N(C)C1C(=O)N(C)C1(CC1C)C(=O)OCC(NC(=O)c1nc3ccccc3cc1O)C(=O)NC(C)C(=O)N2C (stereo not given) | 73.8% (active)
COC(=O)c1c(-c2ccc3c(c2)OCO3)cn(C)c1C | -5.25%
C=CCOc1cc2c(cc1C(C)c1ccc(OCC)c(C)c1)OCO2 (stereo not given) | -70.5%
NCCN1CCOCC1 | 3.45%
CCOCCOCCOC12C(=O)C(Cl)=C(Cl)C(=O)C13C1CC2C(Cl)C13 (stereo not given) | 98% (active)
CC1[C@@H]2CC=C3[C@H]4CCC5Cc6nc7c(nc6C[C@@]5(C)C4CC(=O)[C@]32CO[C@]12OC(C)(C)CC2O)CC1CC[C@@H]2C3=C[C@H]4O[C@@]5(O[C@@](C)(CO)C[C@@H]5O)C(C)[C@@]4(O)[C@]3(C)[C@@H](O)CC2[C@]1(C)C7 (stereo not given in full) | 57.2%
Cc1onc(-c2c(F)cccc2Cl)c1-c1ncc(-c2ccc(Cl)cc2)o1 | 0.8%
Fc1ccc(F)c(C2SCc3nc4ccccc4n32)c1 (stereo not given) | 25.1%
O=c1c(Br)c(-c2ccccc2Br)[nH]c2ccccc12 | 0.4%
O=C(NCc1ccccc1)C1CCN(Cc2c[nH]c3ccccc23)CC1 | 16.5%
CCOC(=O)CCC(NC(=O)N1CCN(c2c(C)nc(C)[nH]c2=O)CC1)C(=O)OCC (stereo not given) | -4.7%
O=C(c1ccc(Cl)cc1)C(c1ccccc1)N1CCCCC1 (stereo not given) | -45.8%
C#CC(O)C(CC)CCCC (stereo not given) | -10.4%
CCOCCC(=O)O | -5.3%
O=C(CCCN1CCC(Nc2ccccc2)(c2nnnn2C2CCCCC2)CC1)c1ccc(F)cc1 | 11.1%

SMILES | growth inhibition
CC(=O)N[N+](C)(C)C | 4.05%
CC(=O)/C=c1\[nH]/c(=C\C=C\c2ccccc2)c(=O)n1/C=C1\C(=O)Oc2ccccc2C1=O | 24.6%
NCCSCCC(=O)O | 7.3%
Cc1ccc(C2(C)CC[C@@H]3C[C@@]32C)c(O)c1 (stereo not given in full) | 92.2% (active)
CCOC(=O)C(/C=N\c1[nH]ncc1C#N)=C(/C(=O)OCC)c1ccc(O)cc1 | -21.2%
COc1ccc(COC(=O)NNC(=O)C2CSC(c3ccccc3)N2C(C)=O)cc1 (stereo not given) | 3.4%
O=S(=O)(Oc1ccc(Cl)cc1)c1ccc(Br)cc1 | 8.8%
CCCCOC(=O)c1c2nc3c(C(=O)OCCCC)ccc(C)c3oc-2c(C)c(=O)c1NC(C)=O | 4.9%
C/C(=N/NC(N)=O)C1C2CC3C(C2Cl)C31 (stereo not given) | -30.6%
C1CCC2(CC1)OCCS2 | 7.8%
CCOC(=O)C(=O)C(/C(=N/N(C)C)C(=O)Nc1ccc(C)cc1C)c1nc2ccccc2[nH]c1=O (stereo not given) | 11.7%
Oc1ccc(-c2ccc(O)cc2O)c(O)c1 | 7.45%
O=C(O)c1cc2ccc(Cl)cc2c2cc(C(F)(F)F)ccc12 | 50.9%
N#CCCNCCC[Si]12OCCN(CCO1)CCO2 | 56.9%
NC(=O)Nc1cccc(C(=O)O)c1C(=O)O | -33.6%
CCCC(=O)c1c(C)cc(C)cc1C | 9.45%
Clc1ccc2c(c1)N(C1CCCN(Cc3ccccc3)C1)c1ccccc1S2 (stereo not given) | 25.8%
CC12CCCC(C(=O)O)(C1)[C@H](C(C)(C)C(=O)O)CC2 (stereo not given in full) | 8.75%
O=c1[nH]cnc2sc3c(c12)CCC3 | 13.4%
Cc1ccnc(N(C)CCN2CCCCC2)c1 | -34.5%
